{
  "source": "PubChem BioAssay AID602261",
  "about": "(Sanford-Burnham Center for Chemical Genomics, 2012)",
  "note": "Values joined by “and” are separate entries in the source; they are usually repeats but may differ in a detail not shown here. Equal values may be shown once. Among all 360,000 compounds or so, about 2,400 (0.67%) were called active. The full list was thinned out, with actives kept by preference. Values without a mark were called inactive.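 The calls were made as follows: active = compounds whose normalised, plate-corrected inhibition of enzyme fluorescence in the single-dose primary screen is 50% or more; inactive = the rest.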",
  "data": [
    {"biological_target": "Fatty acid synthase (Homo sapiens) (UniProt P49327)", "sequence (P49327 whole entry, looked up, the tested form may be a part)": "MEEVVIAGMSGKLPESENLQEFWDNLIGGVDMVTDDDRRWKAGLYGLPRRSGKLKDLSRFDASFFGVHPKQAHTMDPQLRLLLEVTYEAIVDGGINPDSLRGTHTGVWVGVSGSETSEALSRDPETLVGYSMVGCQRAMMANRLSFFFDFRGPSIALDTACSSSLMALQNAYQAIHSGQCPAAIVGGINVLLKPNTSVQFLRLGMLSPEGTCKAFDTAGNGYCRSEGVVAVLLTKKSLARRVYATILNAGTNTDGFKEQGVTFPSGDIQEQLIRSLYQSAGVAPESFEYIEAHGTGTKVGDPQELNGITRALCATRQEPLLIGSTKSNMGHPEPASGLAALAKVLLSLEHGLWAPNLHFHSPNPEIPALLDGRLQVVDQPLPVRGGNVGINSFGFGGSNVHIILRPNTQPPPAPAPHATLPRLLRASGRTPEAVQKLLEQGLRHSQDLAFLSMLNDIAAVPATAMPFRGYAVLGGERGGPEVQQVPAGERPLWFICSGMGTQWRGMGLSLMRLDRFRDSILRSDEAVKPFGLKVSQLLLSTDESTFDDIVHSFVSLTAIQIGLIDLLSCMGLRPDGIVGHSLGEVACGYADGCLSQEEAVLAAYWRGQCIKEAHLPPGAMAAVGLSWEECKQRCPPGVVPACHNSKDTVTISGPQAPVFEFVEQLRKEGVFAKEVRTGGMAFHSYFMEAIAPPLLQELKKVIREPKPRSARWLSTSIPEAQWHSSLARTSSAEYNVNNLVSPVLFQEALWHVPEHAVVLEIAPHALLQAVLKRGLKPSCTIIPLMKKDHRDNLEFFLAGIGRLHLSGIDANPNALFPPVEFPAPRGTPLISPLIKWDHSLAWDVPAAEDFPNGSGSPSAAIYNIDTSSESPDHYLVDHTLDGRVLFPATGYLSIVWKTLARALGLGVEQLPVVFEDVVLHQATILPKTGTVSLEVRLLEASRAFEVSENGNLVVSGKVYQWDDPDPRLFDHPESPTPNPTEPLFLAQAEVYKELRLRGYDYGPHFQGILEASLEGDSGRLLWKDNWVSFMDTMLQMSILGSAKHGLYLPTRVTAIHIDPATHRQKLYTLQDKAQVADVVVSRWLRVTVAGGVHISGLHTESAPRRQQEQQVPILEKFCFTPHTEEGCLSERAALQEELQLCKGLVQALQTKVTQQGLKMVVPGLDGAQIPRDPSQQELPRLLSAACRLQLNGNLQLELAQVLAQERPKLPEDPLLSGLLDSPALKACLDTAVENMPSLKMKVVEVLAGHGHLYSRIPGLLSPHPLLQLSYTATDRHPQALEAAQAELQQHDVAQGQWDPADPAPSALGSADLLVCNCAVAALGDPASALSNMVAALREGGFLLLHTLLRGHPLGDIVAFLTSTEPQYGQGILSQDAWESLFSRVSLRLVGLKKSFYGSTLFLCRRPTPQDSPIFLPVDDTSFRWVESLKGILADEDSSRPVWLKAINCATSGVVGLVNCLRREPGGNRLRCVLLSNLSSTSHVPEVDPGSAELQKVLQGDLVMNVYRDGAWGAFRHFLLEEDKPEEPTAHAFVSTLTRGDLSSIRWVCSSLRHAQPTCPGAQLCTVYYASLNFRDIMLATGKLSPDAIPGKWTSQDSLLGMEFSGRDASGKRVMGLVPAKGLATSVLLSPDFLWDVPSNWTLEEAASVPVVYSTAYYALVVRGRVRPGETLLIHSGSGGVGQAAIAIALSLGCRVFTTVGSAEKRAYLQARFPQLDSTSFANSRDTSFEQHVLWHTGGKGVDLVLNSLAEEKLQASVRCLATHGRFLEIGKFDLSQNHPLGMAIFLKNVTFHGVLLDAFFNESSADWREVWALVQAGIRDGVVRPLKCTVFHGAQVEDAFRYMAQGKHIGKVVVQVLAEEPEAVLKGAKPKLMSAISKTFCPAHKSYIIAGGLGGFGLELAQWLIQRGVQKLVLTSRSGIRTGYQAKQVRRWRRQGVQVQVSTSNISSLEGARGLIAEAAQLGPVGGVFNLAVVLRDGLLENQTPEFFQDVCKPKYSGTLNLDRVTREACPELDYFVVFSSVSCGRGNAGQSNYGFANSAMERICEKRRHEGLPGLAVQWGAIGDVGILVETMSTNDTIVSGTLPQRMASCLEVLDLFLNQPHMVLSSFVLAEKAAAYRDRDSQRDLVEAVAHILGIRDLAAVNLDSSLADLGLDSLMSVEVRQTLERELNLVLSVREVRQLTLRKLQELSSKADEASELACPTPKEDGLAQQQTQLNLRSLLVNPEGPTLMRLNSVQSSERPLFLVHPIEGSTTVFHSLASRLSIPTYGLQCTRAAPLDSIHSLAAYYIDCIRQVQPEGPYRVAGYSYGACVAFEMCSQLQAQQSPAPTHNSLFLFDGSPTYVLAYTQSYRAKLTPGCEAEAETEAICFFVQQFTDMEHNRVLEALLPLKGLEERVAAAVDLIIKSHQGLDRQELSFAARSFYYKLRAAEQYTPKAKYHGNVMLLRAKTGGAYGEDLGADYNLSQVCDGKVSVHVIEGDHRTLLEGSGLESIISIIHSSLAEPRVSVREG", "experiment": "FAS thioesterase domain inhibitors, primary screen, biochemical, fluorescence intensity, uHTS (AID 602261);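 also: 0% = DMSO with enzyme and 100% = substrate without enzyme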", "conditions": "recombinant FAS-TE, OMFH fluorogenic substrate, fluorescence endpoint; at 15 µM; stronger effect = higher value", "values": [
      {"molecule": "Cc1ccc(-c2noc(CSc3nnc(-c4cccs4)n3C)n2)cc1", "inhibition": "-14.2%"},
      {"molecule": "CCc1ccc(C(=O)CSc2nnc(C)c(=O)[nH]2)cc1", "inhibition": "-4.7%"},
      {"molecule": "CC1(C)CC(=O)c2c(n(S(=O)(=O)c3ccccc3)c3ccc(NS(=O)(=O)c4ccccc4)cc23)C1", "inhibition": "79.6% (active)"},
      {"molecule": "O=C1N(c2ccc(Cl)cc2)C(c2ccc(Cl)cc2)N2CCCN12", "note": "(stereo unspecified)", "inhibition": "21.3%"},
      {"molecule": "Cc1ccc(C2=NN(C(=O)COc3ncnc4ccccc34)C(c3ccco3)C2)cc1", "note": "(stereo unspecified)", "inhibition": "8.9%"},
      {"molecule": "CCN1C(=O)[C@H]2[C@@H](c3ccc(C)cc3)N3C(=O)N(c4cccc(Br)c4)C(=O)[C@@]3(CC)[C@H]2C1=O", "inhibition": "-1.3%"},
      {"molecule": "O=C(NC(C(=O)NCCN1CCOCC1)C12CC3CC(CC(C3)C1)C2)C1CCCCC1", "note": "(stereo unspecified)", "inhibition": "-6.3%"},
      {"molecule": "OC(CN1C2=NCCCN2c2ccccc21)c1ccc(Br)cc1", "note": "(stereo unspecified)", "inhibition": "-4.6%"},
      {"molecule": "COCCN1C2=C(COC(C)(C)C2)C(=S)NC1c1ccccc1", "note": "(stereo unspecified)", "inhibition": "-8.2%"},
      {"molecule": "CCC(C)(C)NC(=O)c1cc([N+](=O)[O-])ccc1N1CCCCC1", "inhibition": "9.2%"},
      {"molecule": "C[C@H]1CN([C@@H](C)CO)C(=O)CCCn2nncc2CO[C@@H]1CN(C)Cc1ccc(Oc2ccccc2)cc1", "inhibition": "-4.9%"},
      {"molecule": "Cc1csc(SCC(=O)N(c2ccccc2)C(C)C)n1", "inhibition": "-7.2%"},
      {"molecule": "Cc1ccc(S(=O)(=O)/N=C(/Nc2ccccn2)c2ccc(Cl)cc2)cc1", "inhibition": "2.1%"},
      {"molecule": "COc1ccc(C2CC(c3ccccc3)=NN2C(=O)c2ccc(Cl)c([N+](=O)[O-])c2)cc1", "note": "(stereo unspecified)", "inhibition": "65.8% (active)"},
      {"molecule": "CCCCNC(=O)CCn1c(=O)c2ccccc2n(Cc2cc(C)ccc2C)c1=O", "inhibition": "-13.3%"},
      {"molecule": "COCC(=O)N(C)C[C@H]1Oc2cc(Br)ccc2S(=O)(=O)N([C@H](C)CO)C[C@H]1C", "inhibition": "-6%"},
      {"molecule": "COc1ccc(/C=C/C(=O)c2cc(Br)ccc(=O)c2O)cc1", "inhibition": "6.9%"},
      {"molecule": "O=C(c1cccc(Cl)c1)N1CCN(Cc2ccccc2)CC1", "inhibition": "-4.7%"},
      {"molecule": "Cc1cc(C(F)F)nn1CC(=O)NC1CCCCCC1", "inhibition": "-5.3%"},
      {"molecule": "Nc1c(C(=O)O)cnn1-c1ccccc1", "inhibition": "-1.5%"},
      {"molecule": "CC1(C)O[C@@H]2[C@H](O1)[C@@H](COS(=O)(=O)O)O[C@H]2n1ccc(=O)[nH]c1=O", "inhibition": "-13.4%"},
      {"molecule": "CCOC(=O)CN1C(=O)C(=O)c2cc(C)ccc21", "inhibition": "-7%"},
      {"molecule": "Cc1noc(C)c1NC(=O)Nc1cccc2c1O[C@H](CN(C)C(=O)Nc1ccccc1)[C@@H](C)CN([C@H](C)CO)C2=O", "inhibition": "55.4% (active)"},
      {"molecule": "CCN1CCN(c2nc(Nc3cc(OC)ccc3OC)nc(Nc3cc(OC)ccc3OC)n2)CC1", "inhibition": "32.9%"},
      {"molecule": "Cc1ccc([C@H]2N[C@]3(CCCN(CC4CCCCC4)C3=O)[C@H]3C(=O)N(Cc4ccccc4)C(=O)[C@@H]23)cc1", "inhibition": "21.4%"},
      {"molecule": "CCOCCCN(C)C1CCN(C(=O)c2oc3ccccc3c2NC(=O)COc2cccc(C)c2)CC1", "inhibition": "1.2%"},
      {"molecule": "CN(C)C(=O)CCc1ccc2c3c([nH]c2c1)[C@]1(CCC2CCCC2)[C@@H](C(=O)N2CCOCC2)C[C@H](CC(=O)NCc2ccco2)C(=O)N1CC3", "inhibition": "21.1%"},
      {"molecule": "COc1ccc(-c2nc3cnccn3c2NC2CCCCC2)cc1-c1cccc(Cl)c1", "inhibition": "32.3% and 25.3%"},
      {"molecule": "Cc1cccc(CS(=O)(=O)c2ncc(Cl)c(C(=O)Nc3ccc(F)cc3)n2)c1", "inhibition": "56.5% (active)"},
      {"molecule": "CC1CCN(C(=S)c2cccc(O)c2)CC1", "inhibition": "-0.1%"},
      {"molecule": "O=C(NC(Nc1nc2ccc([N+](=O)[O-])cc2s1)(C(F)(F)F)C(F)(F)F)c1ccccc1", "inhibition": "10.8%"},
      {"molecule": "CCOC(=O)C1=CC[C@@H](c2ccccc2)N(S(=O)(=O)c2ccc(C)cc2)[C@H]1c1ccc(CC)cc1", "inhibition": "31.8%"},
      {"molecule": "Cc1noc(C)c1C(=O)NC(C)c1ccc2c(c1)OCO2", "note": "(stereo unspecified)", "inhibition": "-5.5%"},
      {"molecule": "O=S(=O)(c1ccc(F)cc1)n1ccc(-c2cnc(-c3ccccc3)s2)n1", "inhibition": "67.2% (active)"},
      {"molecule": "Cc1ccc(S(=O)(=O)Nc2ccc(F)c(S(=O)(=O)N3CCOCC3)c2)cc1", "inhibition": "-1%"},
      {"molecule": "COc1cccc(CNS(=O)(=O)c2cc3c(cc2C)n(C)c(=O)c(=O)n3C)c1", "inhibition": "-4.2%"},
      {"molecule": "C=CCSc1nsc(NC(=O)Nc2cccc(C(C)=O)c2)n1", "inhibition": "3.9%"},
      {"molecule": "COc1ccc(Cl)cc1NS(=O)(=O)c1cccc(C(=O)NCC2CCCO2)c1", "note": "(stereo unspecified)", "inhibition": "-3.9%"},
      {"molecule": "CC(c1ccco1)N(C(=O)COc1ccccc1[N+](=O)[O-])c1ccccn1", "note": "(stereo unspecified)", "inhibition": "6.4%"},
      {"molecule": "Cc1nnc(-c2ccc(Oc3ccc(C)c(C)c3)c([N+](=O)[O-])c2)o1", "inhibition": "21.4%"},
      {"molecule": "CC(=O)Nc1ccc2c3c(ccc([N+](=O)[O-])c13)CC2", "inhibition": "-4%"},
      {"molecule": "CCOc1ccc(Br)cc1S(=O)(=O)Nc1ccc(S(=O)(=O)Nc2cc(C)on2)cc1", "inhibition": "-8.8%"},
      {"molecule": "CC(=O)c1sc(N/N=C/c2ccc(C(C)C)cc2)nc1C", "inhibition": "58.4% (active)"},
      {"molecule": "COc1ccc(-c2cc(NC=O)c3ncc(-c4ccccc4)n3c2)cc1OC", "inhibition": "28.3%"},
      {"molecule": "O=C1c2cccc(OCC(=O)N3N=C(c4cccs4)CC3c3ccc(F)cc3)c2CCN1Cc1ccccc1", "note": "(stereo unspecified)", "inhibition": "30.6%"},
      {"molecule": "COc1ccc2nc(N3CCN(C(=O)c4ccc([N+](=O)[O-])o4)CC3)sc2c1", "inhibition": "10.7%"},
      {"molecule": "COC(=O)c1cc(C(=O)NC(C)C2CC3CCC2C3)cc([N+](=O)[O-])c1", "note": "(stereo unspecified)", "inhibition": "50.5% (active)"},
      {"molecule": "Oc1c(Cl)cc(Cl)c(Cl)c1Cc1c(O)c(Cl)cc(Cl)c1Cl", "inhibition": "83.7% (active)"},
      {"molecule": "FC(F)(F)c1cccc(-c2cc3ccccc3nc2N2CCCC2)c1", "inhibition": "18.4%"},
      {"molecule": "C[C@@]12C(=O)N(c3cccc(Br)c3)C(=O)N1[C@H](c1ccc(Cl)cc1)[C@@H]1C(=O)N(C3CCCCC3)C(=O)[C@@H]12", "inhibition": "93.7% (active)"},
      {"molecule": "Cc1ccc(C(=O)N/C(=C/C=C/c2ccccc2)C(=O)NCc2ccco2)cc1", "inhibition": "10.2%"},
      {"molecule": "O=C(Nc1ccccc1Cl)c1ccccc1S(=O)(=O)c1ccccc1[N+](=O)[O-]", "inhibition": "6.3%"},
      {"molecule": "CCCSc1ccc([C@H]2N[C@@](Cc3ccccc3)(C(=O)OC)[C@H]3C(=O)N(C)C(=O)[C@@H]23)cc1", "inhibition": "17.3%"},
      {"molecule": "O=C(O)c1ccc(COc2c(F)c(F)cc(F)c2F)o1", "inhibition": "-6.9%"},
      {"molecule": "O=C(NC(=S)NC1CCS(=O)(=O)C1)c1cccc([N+](=O)[O-])c1", "note": "(stereo unspecified)", "inhibition": "-3.5%"},
      {"molecule": "CSCCC(NC(=O)COc1ccccc1)C(=O)OCc1ccc(Cl)cc1", "note": "(stereo unspecified)", "inhibition": "24.4%"},
      {"molecule": "Cc1cc(C)c2nc(-c3cccnc3)cc(C(=O)Nc3ccc(S(=O)(=O)Nc4onc(C)c4C)cc3)c2c1", "inhibition": "-0.1%"},
      {"molecule": "Cc1ccc(S(=O)(=O)N2CC(C)N(S(C)(=O)=O)C2)cc1", "note": "(stereo unspecified)", "inhibition": "-3.6%"},
      {"molecule": "CC1(c2cccc(N)c2)OCCO1", "inhibition": "-9.3%"},
      {"molecule": "O=S1(=O)N=C(N(CCO)/N=C/c2ccccc2F)c2ccccc21", "inhibition": "0.1%"},
      {"molecule": "Cc1cccc(N=C2SC(C)CN2C(=O)CN2C(=O)NC3(CCCC3)C2=O)c1", "note": "(stereo unspecified)", "inhibition": "3.9%"},
      {"molecule": "O=c1oc(-c2ccco2)nc2sc3c(c12)CCCCC3", "inhibition": "59.2% (active)"},
      {"molecule": "CCN1C(=O)[C@H]2[C@@H](c3ccc(-c4ccc(OC)cc4)cc3)N[C@@](Cc3ccccc3)(C(=O)OC)[C@H]2C1=O", "inhibition": "39.2%"},
      {"molecule": "CCOC(=O)c1ccc(COC(=O)CCc2nc(-c3ccccc3)c(-c3ccccc3)o2)cc1", "inhibition": "26.3%"},
      {"molecule": "COc1ccc(CN2CCCC(C(=O)c3ccc(Cl)cc3)C2)cc1Cn1cncn1", "note": "(stereo unspecified)", "inhibition": "-9.9%"},
      {"molecule": "CCc1ccc(NC(=O)N2CCc3ccccc3C2)cc1", "inhibition": "4.2%"},
      {"molecule": "CC(/C=C/c1ccccc1)=N\\NC(=O)C1CC1(C)c1ccccc1", "note": "(stereo unspecified)", "inhibition": "20%"},
      {"molecule": "Cc1cc(C(=O)N/N=C/c2cc([N+](=O)[O-])cc(C)c2O)n[nH]1", "inhibition": "65.7% (active)"},
      {"molecule": "Cc1noc(C)c1NC(=O)Nc1cccc2c1O[C@H](CN(C)S(=O)(=O)c1c(C)noc1C)[C@@H](C)CN([C@H](C)CO)C2=O", "inhibition": "3.4%"},
      {"molecule": "O=C(COC(=O)Cc1ccc(Cl)cc1Cl)NCc1ccco1", "inhibition": "-8.2%"},
      {"molecule": "COC(=O)CN(c1cccc(C(C)=O)c1)S(C)(=O)=O", "inhibition": "-7%"},
      {"molecule": "Cc1cccc([C@@H]2[C@@H]3C(=O)N(Cc4ccccc4)C(=O)[C@@H]3[C@]3(Cc4ccc(Cl)cc4)C(=O)N(c4cccc(Cl)c4)C(=O)N23)c1", "inhibition": "91.3% (active)"},
      {"molecule": "O=[N+]([O-])c1ccc(CN2CC(N3CC=CC3)CS2(=O)=O)cc1", "note": "(stereo unspecified)", "inhibition": "-9.2%"},
      {"molecule": "CCc1ccccc1OCC(=O)Nc1nnc(C2CC2)s1", "inhibition": "-9.2%"},
      {"molecule": "CCOC(=O)C(C)n1cnc2c(nnn2-c2ccc(F)cc2)c1=O", "note": "(stereo unspecified)", "inhibition": "-7.4%"},
      {"molecule": "Cc1nn(CCOc2ccc(Br)cc2)c(C)c1[N+](=O)[O-]", "inhibition": "62.3% (active)"},
      {"molecule": "CSCCC(NC(=O)COc1ccccc1)C(=O)OCC(=O)c1cc2ccccc2o1", "note": "(stereo unspecified)", "inhibition": "70.7% (active)"},
      {"molecule": "COc1ccc(NS(=O)(=O)c2cc(NC(=O)C3CCCCC3)ccc2N2CCOCC2)cc1", "inhibition": "10.3%"},
      {"molecule": "CC[C@]12c3[nH]c4ccc(Cl)cc4c3CCN1C(=O)[C@@H](CC(=O)NCCN1CCOCC1)C[C@@H]2C(=O)N1CCN(C(=O)C2CC2)CC1", "inhibition": "-7.3%"},
      {"molecule": "C[n+]1cc(-c2ccccc2)oc1-c1ccccc1", "inhibition": "-4.9%"},
      {"molecule": "Clc1ccc2c(c1)C1=C(C(c3ccncc3)O2)C(c2ccc(Br)cc2)n2ncnc2N1", "note": "(stereo unspecified)", "inhibition": "71.3% (active)"},
      {"molecule": "CCCCOc1ccc(C(=O)N/C(=C/C=C/c2ccccc2)C(=O)N2CCOCC2)cc1", "inhibition": "4.3%"},
      {"molecule": "CCOC(=O)CSC1=N/C(=C/c2ccc(-n3cncn3)cc2)C(=O)N1C(C)=O", "inhibition": "-6.6%"},
      {"molecule": "COc1ccc(Br)cc1CN(C)CC(=O)Nc1cc([N+](=O)[O-])ccc1OC", "inhibition": "42.3%"},
      {"molecule": "CCC(C)N(C(=O)CSc1ncnc2c1cnn2-c1ccccc1)C1CCS(=O)(=O)C1", "note": "(stereo unspecified)", "inhibition": "22.1%"},
      {"molecule": "O=C1[C@H]2[C@@H](c3ccc(F)cc3)N3C(=O)N(c4ccc(C(F)(F)F)cc4)C(=O)[C@@]3(Cc3ccccc3)[C@H]2C(=O)N1C1CCCCC1", "inhibition": "91.3% (active)"}
    ]}
  ]
}
